Experiment [1] can be described thus: NCI Yeast Anticancer Drug Screen. Data for the rad50 strain (AID 155).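 Also: 0% = growth of vehicle-only cultures of the same strain.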 The note with it: S. cerevisiae rad50 strain growth inhibition; at 50.0 µM; hits give high values. Summed up: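 Relative growth inhibition (compound vs vehicle) was measured in yeast with a defined repair-gene alteration.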
Experiment [2] can be described thus: NCI Yeast Anticancer Drug Screen. Data for the mec2-1 strain (AID 157). The following applies: S. cerevisiae mec2-1 strain, at 50.0 µM, hits give high values. Summed up:
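Test agents were screened against the mec2-1 yeast strain, with defined DNA repair or cell cycle alteration. Growth was scored as inhibition against vehicle-only controls.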

Experiment [3] is described as follows: NCI Yeast Anticancer Drug Screen. Data for the sgs1 mgt1 strain (AID 161).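 Also: 0% = growth of cultures given vehicle only.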 The note with it: S. cerevisiae sgs1 mgt1 strain, at 50.0 µM, hits give high values. Summed up:
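Test agents were incubated with a DNA-repair-mutant yeast strain. Growth was then read and compared against vehicle-treated controls.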

The nature of experiment [4]: NCI Yeast Anticancer Drug Screen. Data for the cln2 rad14 strain (AID 165).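 Also: 0% = growth equal to vehicle treated cultures.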 The note with it: S. cerevisiae cln2 rad14 strain, at 50.0 µM, hits give high values. The essentials:
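Growth of compound-exposed yeast (cln2 rad14 genotype) measured and expressed as inhibition relative to vehicle.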

A short description of experiment [5]: NCI Yeast Anticancer Drug Screen. Data for the bub3 strain (AID 167). The note with it: S. cerevisiae bub3 mutant strain, at 50.0 µM, hits give high values. Summed up:
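Screening used yeast with an engineered genetic alteration affecting cell cycle control. Compound-exposed cultures were compared with vehicle cultures, and reduced growth was taken as inhibition.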

A short description of experiment [6]: NCI Yeast Anticancer Drug Screen. Data for the mlh1 rad18 strain (AID 175). The note with it: S. cerevisiae mlh1 rad18 strain growth inhibition; at 50.0 µM; hits give high values. Summed up:
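In this whole-cell yeast screen, a strain with altered DNA damage repair is challenged with compound, and its growth is measured against matched vehicle-treated controls.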

Structures are written as SMILES. About 79,000 compounds went through this panel and 15% of them were active in at least one assay; those are over-represented in the sample as a whole. Unmarked numbers belong to inactive results. Active and inactive are the calls of the source. Rule as the data show it: active = growth inhibition above about 70%; inactive = the rest.

As for `CC(C)=C(CO)CCC(C)C`, the growth inhibition in experiment [1] is -9.3%; in experiment [2], -22.9%; in experiment [3], -10.4%; in experiment [4], 16.9%; in experiment [5], 6.65%; in experiment [6], -0.05%.
With `C[N+](C)(C)C1=CC=CC=C1.Br[Br-]Br`, the growth inhibition in experiment [1] was 22.5%; in experiment [2], -29.6%; in experiment [3] it was 0.15%; in experiment [4], 4.7%; in experiment [5] it was 11.6%; in experiment [6], -2.25%.
For `CN(C)CCNC(=O)c1cccc2c(Nc3ccc(S(=O)(=O)N=C(N)N)cc3)c3ccccc3nc12`, the growth inhibition was -24.4% in experiment [1]; -0.3% in experiment [2]; -37% in experiment [3]; 8.35% in experiment [4]; -34.9% in experiment [5]; 53.9% in experiment [6].
As to `Clc1ccccc1CSc1cnnc(SCc2ccccc2Cl)c1SCc1ccccc1Cl`, the growth inhibition in experiment [1] was -0.1%; in experiment [2], 13.3%; in experiment [3] it was 6.4%; in experiment [4], 22.9%; in experiment [5], 10.7%; in experiment [6] it was 27.6%.
For the molecule `CCN(CC)c1ccc(NC(=S)Nc2cccc(C(F)(F)F)c2)c(C)c1`, the growth inhibition in experiment [1] is 35.9%; in experiment [2], 21.6%; in experiment [3], 52.2%; in experiment [4], 1.9%; in experiment [5], 2.45%; in experiment [6] it was 19.2%.
As for `CC1C(=O)N2C(=O)C(C)C(C)C(=O)N2C(=O)C1C` (centres undefined), the growth inhibition is 1.8% in experiment [1]; -6.25% in experiment [2]; 7.9% in experiment [3]; -12.8% in experiment [4]; 3.85% in experiment [5]; -12.5% in experiment [6].
In the case of `COc1ccccc1NC(=O)/C(Cc1nc2ccc([N+](=O)[O-])cc2[nH]c1=O)=N\NC(=O)C[N+](C)(C)C`, the growth inhibition is 31.6% in experiment [1]; 23.4% in experiment [2]; 7.3% in experiment [3]; -26.2% in experiment [4]; 25.4% in experiment [5]; 13.2% in experiment [6].
On to `COc1ccc(-c2cc(=O)c3cc(O)ccc3o2)c(OC)c1OC`, for which the growth inhibition in experiment [1] is 8%; in experiment [2], 16%; in experiment [3], 11.4%; in experiment [4], -6.95%; in experiment [5], -6.5%; in experiment [6], -10.8%.
For `O=C(Nc1ccccn1)c1ccc([N+](=O)[O-])cc1`, the growth inhibition in experiment [1] was 33%; in experiment [2], 7.95%; in experiment [3], 15.4%; in experiment [4], 5.45%; in experiment [5], -1.8%; in experiment [6], -2.4%.
As to `c1ccc(CN2CCc3ncnc(Nc4ccccc4)c3C2)cc1`, the growth inhibition in experiment [1] was -13.4%; in experiment [2], 1.25%; in experiment [3] it was 5.5%; in experiment [4] it was -16.8%; in experiment [5] it was 4.75%; in experiment [6], -5.05%.
Regarding `O=C(NC(Cc1ccccc1)C(=O)O)Oc1ccc2ccccc2c1` (centres undefined), the growth inhibition in experiment [1] is 2.9%; in experiment [2], 8.25%; in experiment [3] it was 6.1%; in experiment [4], -0.95%; in experiment [5], -4.8%; in experiment [6], -5.2%.
Take `Cc1ccc(S(=O)(=O)N2CCN(C=S)CC2)cc1`: the growth inhibition in experiment [1] was 22.4%; in experiment [2], -30.8%; in experiment [3] it was 14.2%; in experiment [4] it was 3.9%; in experiment [5] it was 23.2%; in experiment [6], 26.9%.
Take `Cc1cc([N+](=O)[O-])ccc1N=NC(=O)NNc1ccc([N+](=O)[O-])cc1C`: the growth inhibition in experiment [1] was -0.45%; in experiment [2], 5.1%; in experiment [3], 8.35%; in experiment [4], -33.1%; in experiment [5], 4.15%; in experiment [6], 23.2%.
With `CCN(CC)CCOc1ccc(OC)cc1`, the growth inhibition was -8.7% in experiment [1]; -0.6% in experiment [2]; -9.55% in experiment [3]; -35.2% in experiment [4]; -5.2% in experiment [5]; -0.8% in experiment [6].
For `CN(C)CCSSCCN(C)C`, the growth inhibition in experiment [1] is -7.55%; in experiment [2], -5.65%; in experiment [3], -13.6%; in experiment [4], -14.1%; in experiment [5] it was -2.55%; in experiment [6] it was -3.55%.
For `CC(=O)OC[C@]1(O)CC[C@@]23CC1C[C@@H]2CCC1C(C)(C)CCC[C@@]13C` (some centres undefined), the growth inhibition in experiment [1] was 81.5% (active); in experiment [2], 41.6%; in experiment [3], 64.8%; in experiment [4], 71.6% (active); in experiment [5] it was 67.7%; in experiment [6], 64.4%.
For `CC(C)(C)C1CCC(C(=O)c2ccccc2)CC1` (centres undefined), the growth inhibition in experiment [1] is -7.75%; in experiment [2] it was -4.05%; in experiment [3], -0.75%; in experiment [4], -45.3%; in experiment [5] it was -28.6%; in experiment [6] it was 1.7%.
On to `NC1=NN(c2ccccc2)C(=O)C1/C(=N\NC(=O)c1cc2ccccc2cc1O)C(=O)Nc1ccc(Cl)cc1` (centres undefined), for which the growth inhibition was 40.5% in experiment [1]; 21.9% in experiment [2]; -7.4% in experiment [3]; 24.8% in experiment [4]; 22.8% in experiment [5]; 49.5% in experiment [6].
Turning to `CC1CC(=O)c2c(O)ccc(O)c21` (centres undefined), the growth inhibition in experiment [1] was -6.1%; in experiment [2], -3.65%; in experiment [3] it was -8.9%; in experiment [4], -17.4%; in experiment [5] it was -8.15%; in experiment [6] it was 12.2%.

(Values after PubChem BioAssay (NCI).)
